CHO-K1 Ca ag: counter-screen for M1 agonists: effect in parental CHO-K1 cells | Fluo-8 calcium fluorescence; scaled to maximal ATP response, vehicle zero | activation, % at 3 µM | actives 0.48% (n = 360,000) | AID 602248, 2012; in the data active = activation above about 15%;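 also: untransfected CHO-K1 host cells lacking M1 receptor as counterscreen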
M1 antag: human M1 muscarinic receptor antagonists, primary screen, CHO-K1 cells, Fluo-8 calcium fluorescence, 1536-well; Muscarinic acetylcholine receptor M1 (Homo sapiens), P11229; CHO-K1 hM1, ACh EC80 antagonist; inhibition, % at 3 µM; actives 1.3% (n = 360,000); AID 588852, 2011;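 active = percent inhibition above its own plate's cutoff, namely the mean of that plate's compound wells plus 3 SD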;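 also: peak over basal fluorescence ratio during 140 s after agonist addition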
Target sequence (P11229 whole entry, looked up): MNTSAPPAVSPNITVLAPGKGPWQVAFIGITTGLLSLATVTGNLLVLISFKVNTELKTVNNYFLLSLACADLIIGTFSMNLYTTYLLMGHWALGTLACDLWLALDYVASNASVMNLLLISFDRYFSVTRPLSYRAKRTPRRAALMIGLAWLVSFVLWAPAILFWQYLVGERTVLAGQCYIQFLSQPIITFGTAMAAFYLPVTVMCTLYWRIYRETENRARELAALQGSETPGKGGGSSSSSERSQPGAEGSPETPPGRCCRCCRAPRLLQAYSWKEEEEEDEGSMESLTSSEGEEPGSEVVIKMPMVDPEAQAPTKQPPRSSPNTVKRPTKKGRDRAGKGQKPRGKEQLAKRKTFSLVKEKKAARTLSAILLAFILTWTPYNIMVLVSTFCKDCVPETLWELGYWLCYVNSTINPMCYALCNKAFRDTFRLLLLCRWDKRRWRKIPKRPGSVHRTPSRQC
M1 ag: human M1 muscarinic receptor agonists, primary screen, Fluo-8 calcium fluorescence, CHO-K1 cells, HTS. Muscarinic acetylcholine receptor M1 (Homo sapiens), P11229. CHO-K1 hM1, agonist mode; 0% DMSO, 100% acetylcholine EC100. activation, % at 3 µM. actives 0.33% (n = 360,000). AID 588814, 2011;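 active = activation above the run's mean compound activation plus 3 SD, cut at about 16% in these data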;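 also: peak over basal fluorescence ratio within a 140 s kinetic read after compound addition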
M1 PAM: human M1 muscarinic receptor positive allosteric modulators, primary screen, CHO-K1 cells, Fluo-8 calcium fluorescence, 1536-well; Muscarinic acetylcholine receptor M1 (Homo sapiens), P11229; actives 0.088% (n = 360,000); AID 588819, 2011; activation, % at 3 µM; CHO-K1 hM1, ACh EC20; 0% = ACh EC20, 100% = maximal ACh; in the data active = activation above about 19%, passing the limit was not always enough
CHO-K1 Ca PAM: nonselective calcium activators in parental CHO-K1 cells, primary screen, counter-screen for M1 PAM project, cell-based, Fluo-8 calcium fluorescence, full deck, 1536-well. ATP EC20; 0% at ATP EC20, 100% at ATP max. activation, % at 3 µM. actives 0.02% (n = 360,000). AID 602247, 2012;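 active = activation above the run cutoff, the mean activation of all test compounds plus 3 SD, cut at about 40% in these data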;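 also: peak over basal fluorescence ratio in a 140 s read after ATP addition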
CHO-K1 Ca antag: counter-screen for M1 antagonists: effect in parental CHO-K1 cells; ATP-induced calcium, Fluo-8 fluorescence; inhibition, % at 3 µM; actives 0.6% (n = 360,000);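 active = inhibition above a per-plate cutoff, the plate's mean sample inhibition plus 3 SD, cut at about 24% in these data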
Large screens that a line does not name were inactive. Most compounds without a hit are left out; they make up all but 2.4% or so of the library.

COC(=O)C(Cc1ccc(OC(=O)c2ccc(Cl)cc2)cc1)N1Cc2ccccc2C1=O (stereo unspecified)	M1 antag 21, CHO-K1 Ca antag 34
Cc1ccc(NC(=O)N2CCN(C/C=C/c3ccccc3)CC2)cc1	none
CC(NC(=O)c1cccc(S(=O)(=O)N(C)C)c1)c1nc2ccccc2[nH]1 (stereo unspecified)	none
Cc1cccnc1C(NC(=O)C1CCN(Cc2ccc(Cl)cc2)CC1)c1ccccc1 (stereo unspecified)	none
O=C(NCCc1cn2ccccc2n1)c1cc(COc2ccc3ncccc3c2)on1	CHO-K1 Ca ag 19, CHO-K1 Ca antag 33
COc1ccc(CNC(=O)c2ccc(C(C)C)cc2)cc1	none
COc1ccccc1C1OCC(C)(C)CO1	none
COc1cc(C2=NOC(C(=O)Nc3ccc4c(c3)OCO4)C2)cc(OC)c1OC (stereo unspecified)	CHO-K1 Ca ag 18.4
O=C(NC1CCCCC1)Sc1ccc(Cl)cc1	CHO-K1 Ca antag 24
CCOc1ncccc1C(=O)OCC(=O)Nc1cc(C)ccc1C	none
N#Cc1ccccc1NC(=O)CN1CCOCC1	none
Cc1ccc(/C=N/NC(=O)Cn2nnc(N)n2)o1	none
C1CCN(C2CCN(c3nc4nonc4nc3N3CCSCC3)CC2)C1	M1 antag 27
O=C1N(Cc2cccc(Cl)c2)C[C@@H]2C[C@@H](c3ccsc3)N3CCC[C@@]123	M1 antag 34
Cc1ccc(NC(=S)NCCSc2ccc(Cl)cc2)cc1	M1 antag 56
CC(CCc1ccc(O)cc1)N(C)CCc1ccccc1 (stereo unspecified)	M1 antag 56
CC(=O)c1ccc(N2C(=NC(=O)COc3ccccc3)SC3CS(=O)(=O)CC32)cc1 (stereo unspecified)	none
CC1(c2ccc3c(c2)OCCO3)NC(=O)N(CC(=O)Nc2ccccc2F)C1=O (stereo unspecified)	CHO-K1 Ca antag 30
CCCCNc1c(CC(C)C)nc2nc(C)cc(C)n12	CHO-K1 Ca antag 25.2 (no result: M1 antag, M1 ag, M1 PAM)
CC[C@H](C)[C@H]1CNC(=S)N1CC1CCN(CCCC2CCCC2)CC1	M1 antag 38
COc1ccccc1CNc1nc(NCc2ccccc2OC)c2sccc2n1	M1 antag 31.1
COc1ccc(OCC(=O)N/N=C2\CCCc3ccccc32)cc1	CHO-K1 Ca antag 24.6
O=C(O)CC(C(=O)OCC1CCCO1)N1CCOCC1 (stereo unspecified)	none
OC(COc1ccc2c(c1)CCC2)CN1CCN(c2ccccc2F)CC1 (stereo unspecified)	none
CCOC(=O)c1cnc(-n2nc(C)cc2C)nc1N1CC(C)OC(C)C1 (stereo unspecified)	CHO-K1 Ca antag 24
S=c1[nH]nc(Cc2ccccc2)n1Cc1ccco1	M1 antag 92
COc1ccc(NC(=O)N2CCC(C(=O)c3ccc(F)cc3)CC2)cc1	none
FC(F)(F)c1cc(CCN2CCNC[C@@H]2c2ccccc2)cc(C(F)(F)F)c1	none
CCOC(=O)[C@H]1[C@H]2COc3ccccc3[C@@H]2N2C(=O)c3ccc(C)cc3NC(=O)[C@@]12C	none
Clc1ccc(C2Nc3cccc4cccc(c34)N2)cc1Cl	none
CC(=O)Nc1ccc(NC(=O)C(C)N2CCN(S(=O)(=O)c3ccc(C)cc3)CC2)cc1 (stereo unspecified)	none
CC(C)(C)c1csc(NC(=O)C2=COCCO2)n1	M1 antag 40
COc1ccc(N2CCN(c3c(S(=O)(=O)c4ccccc4)cnc4ccc(OC)cc34)CC2)cc1	none
N=C1/C(=C\c2coc3ccccc3c2=O)C(=O)N=C2SC=CN12	CHO-K1 Ca ag 83, M1 antag 41, M1 ag 47, CHO-K1 Ca antag 31
CCCOc1ccc(OC(=O)c2ccc(Br)o2)cc1	M1 ag 45
O=C(CSc1nnc(-c2cccs2)n1-c1ccccc1)N1CCOCC1	CHO-K1 Ca antag 35

High-throughput results as filed in PubChem BioAssay.
